The values that follow come from PubChem BioAssay.

Values without a mark were called inactive. For some assays here: Results with a measured potency or affinity are listed apart. Active and inactive are the calls of the source. Unless noted, the rule behind the calls is not given here.

The nature of assay [1]: antimalarial activity against Dd2 strain (AID 2302;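 active = growth inhibition above 50% at the single 2 µM test dose, taken to imply half-maximal potency below 2 µM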;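 note: 0% = DMSO untreated growth and 100% = chloroquine plus artemisinin killed control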). Conditions: P. falciparum Dd2 in RBCs, LDH growth readout, 72 h; at 2 µM; stronger effect = higher value.
A short description of assay [2]: HepG2 cytotoxicity, primary screen, cytotoxicity control for P. falciparum antimalarial project, cell-based, ATP luminescence (AID 2303;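 active = inhibition above 50%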;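 note: 0% = DMSO wells and 100% = digitonin-killed cells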). Conditions: HepG2 viability, 24-48 h, at 10 µM, stronger effect = higher value.
Assay [3] has as its target L-lactate dehydrogenase (Plasmodium falciparum (isolate CDC / Honduras)) (UniProt Q27743). The assay can be described thus: PfLDH activity inhibition – cell lysate, 3D7 strain, counter-screen for P. falciparum growth inhibition project (AID 2304).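 Note: 0% = vehicle and 100% = reference inhibitor.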 The settings on record: P. falciparum 3D7 crude extract, LDH APAD/NBT absorbance; at 2 µM; stronger effect = higher value.
A short description of assay [4]: inhibition of 3D7 malaria parasite growth – strain 3D7 (AID 2306).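 Note: 0% = DMSO wells and 100% = chloroquine plus artemisinin control wells.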 The settings on record: P. falciparum 3D7 erythrocytic growth, LDH absorbance, 72 h; at 2 µM; stronger effect = higher value.
For assay [5], the target named is Calcium-dependent protein kinase 1 (Plasmodium falciparum (isolate 3D7)) (UniProt P62344). The assay can be described thus: PfCDPK1 kinase inhibitors, biochemical, TCAMS library (AID 1159585; cut-off not given, nearly all actives have IC50 up to about 0.98 µM;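 note: inhibitors leave more ATP so luminescence rises with inhibition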). The settings on record: recombinant PfCDPK1, Kinase-Glo ATP depletion luminescence.
Assay [6] deals with Plasmodium falciparum protein kinase 6 (PK6, PF3D7_1337100) (UniProt Q8IDW1). Put plainly: PfPK6 kinase inhibitors, biochemical, TCAMS library (AID 1159586). The settings on record: recombinant PfPK6, Kinase-Glo ATP depletion luminescence.
Assay [7] concerns the target Protein kinase 7 (PK7), Plasmodium falciparum 3D7 (PF3D7_0213400) (UniProt Q7YTF7). The assay can be described thus: inhibition of Plasmodium PK7 catalytic activity – biochemical, TCAMS antimalarial set, Kinase-Glo luminescence (AID 1159587). Conditions: recombinant PfPK7, Kinase-Glo ATP depletion luminescence.
Assay [8] deals with Calcium-dependent protein kinase 4 (Plasmodium falciparum (isolate 3D7)) (UniProt Q8IBS5). Put plainly: PfCDPK4 kinase inhibitors, biochemical, TCAMS library (AID 1159588; cut-off not given, nearly all actives have IC50 up to about 0.91 µM). Conditions: recombinant PfCDPK4, Kinase-Glo ATP depletion luminescence.
Sequence of Calcium-dependent protein kinase 4 (Plasmodium falciparum (isolate 3D7)) (Q8IBS5 whole entry, looked up): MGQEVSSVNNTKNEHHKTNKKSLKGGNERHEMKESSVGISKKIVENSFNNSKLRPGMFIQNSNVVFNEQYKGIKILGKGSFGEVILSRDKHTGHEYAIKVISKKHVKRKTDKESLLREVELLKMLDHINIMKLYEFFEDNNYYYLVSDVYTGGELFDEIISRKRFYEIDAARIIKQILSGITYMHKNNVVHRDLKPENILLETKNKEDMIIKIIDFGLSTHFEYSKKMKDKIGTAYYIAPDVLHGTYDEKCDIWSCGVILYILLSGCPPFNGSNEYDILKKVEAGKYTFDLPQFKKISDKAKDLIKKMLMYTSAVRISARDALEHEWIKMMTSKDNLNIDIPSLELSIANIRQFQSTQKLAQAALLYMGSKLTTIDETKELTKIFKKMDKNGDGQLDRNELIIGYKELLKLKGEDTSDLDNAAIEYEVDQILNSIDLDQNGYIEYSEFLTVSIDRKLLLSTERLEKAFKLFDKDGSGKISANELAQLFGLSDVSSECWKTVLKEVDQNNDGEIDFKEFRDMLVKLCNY

Sequence of L-lactate dehydrogenase (Plasmodium falciparum (isolate CDC / Honduras)) (Q27743 whole entry, looked up): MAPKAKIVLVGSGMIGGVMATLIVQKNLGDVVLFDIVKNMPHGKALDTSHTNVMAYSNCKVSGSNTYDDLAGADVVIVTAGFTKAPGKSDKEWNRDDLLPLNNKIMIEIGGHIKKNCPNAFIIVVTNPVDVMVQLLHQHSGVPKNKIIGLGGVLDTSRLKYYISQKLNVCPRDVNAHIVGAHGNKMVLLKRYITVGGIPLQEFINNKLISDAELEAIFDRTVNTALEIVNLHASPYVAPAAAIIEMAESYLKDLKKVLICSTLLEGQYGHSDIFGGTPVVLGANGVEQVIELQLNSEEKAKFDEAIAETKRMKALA
Sequence of Calcium-dependent protein kinase 1 (Plasmodium falciparum (isolate 3D7)) (P62344 whole entry, looked up): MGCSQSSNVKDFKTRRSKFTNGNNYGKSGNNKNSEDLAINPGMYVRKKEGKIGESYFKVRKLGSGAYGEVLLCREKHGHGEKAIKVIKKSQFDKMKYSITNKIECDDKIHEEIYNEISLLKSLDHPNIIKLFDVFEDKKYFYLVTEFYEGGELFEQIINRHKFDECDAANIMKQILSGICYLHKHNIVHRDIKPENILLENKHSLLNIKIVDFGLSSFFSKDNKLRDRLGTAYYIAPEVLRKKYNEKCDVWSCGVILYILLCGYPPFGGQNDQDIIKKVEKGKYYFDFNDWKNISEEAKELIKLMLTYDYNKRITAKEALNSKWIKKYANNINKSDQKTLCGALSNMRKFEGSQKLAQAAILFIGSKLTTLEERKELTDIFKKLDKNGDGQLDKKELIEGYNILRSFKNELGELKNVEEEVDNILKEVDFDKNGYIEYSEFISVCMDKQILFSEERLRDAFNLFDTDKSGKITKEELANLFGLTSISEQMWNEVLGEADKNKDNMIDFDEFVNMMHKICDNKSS
Sequence of Protein kinase 7 (PK7), Plasmodium falciparum 3D7 (PF3D7_0213400) (Q7YTF7 1-343): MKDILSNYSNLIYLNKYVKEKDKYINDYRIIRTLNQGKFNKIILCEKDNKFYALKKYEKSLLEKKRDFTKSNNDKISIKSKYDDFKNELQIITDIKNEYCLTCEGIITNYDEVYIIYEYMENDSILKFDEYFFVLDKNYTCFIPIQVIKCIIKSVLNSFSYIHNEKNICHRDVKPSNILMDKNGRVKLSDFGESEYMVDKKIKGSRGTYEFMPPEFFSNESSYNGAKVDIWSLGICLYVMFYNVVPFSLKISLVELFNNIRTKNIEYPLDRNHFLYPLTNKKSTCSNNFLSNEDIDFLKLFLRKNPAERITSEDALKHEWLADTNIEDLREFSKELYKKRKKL
Sequence of Plasmodium falciparum protein kinase 6 (PK6, PF3D7_1337100) (Q8IDW1 1-305): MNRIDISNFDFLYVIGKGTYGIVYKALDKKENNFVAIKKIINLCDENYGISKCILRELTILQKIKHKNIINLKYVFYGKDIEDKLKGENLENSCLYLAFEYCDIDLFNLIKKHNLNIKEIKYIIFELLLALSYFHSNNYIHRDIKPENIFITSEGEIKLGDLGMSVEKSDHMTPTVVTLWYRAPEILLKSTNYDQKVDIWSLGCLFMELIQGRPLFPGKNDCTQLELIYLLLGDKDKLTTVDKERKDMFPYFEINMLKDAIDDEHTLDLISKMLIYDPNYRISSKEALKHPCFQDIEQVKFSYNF

Consider `O=C(NCCCCCN1CCC(c2ccc(O)cc2)CC1)c1ccc(-c2ccccc2)cc1`, for which the figures for the growth inhibition in assay [1] and in assay [4] were -7% and 92% (active), respectively. The values for the inhibition in assay [2] and in assay [3] were 28% and -1%, respectively. Further, the result in assay [5], in assay [6], in assay [7] and in assay [8] was inactive.
Turning to `COc1ccc2nccc(N3CCC(O)(CCNCc4ccc5c(n4)NC(=O)CS5)CC3)c2n1`, the growth inhibition in assay [1] was 21%; in assay [4] it was 99% (active). The inhibition is 10% in assay [2] and 0% in assay [3]. Further, the outcome in assay [5], in assay [6], in assay [7] and in assay [8] was inactive.
Consider `O=C(Nc1cccc(C(F)(F)F)c1)c1ccc(S(=O)(=O)NCC2CCCN2CC2CCCCC2)cc1` (configuration not stated), for which the growth inhibition is 3% in assay [1] and 98% (active) in assay [4]. Also, the inhibition in assay [2] was 14%; in assay [3], -5%. The result in assay [5], in assay [6], in assay [7] and in assay [8] was inactive.
In the case of `CC(Cc1ccc(C(=O)N2CCN(C(=O)c3ccc(CC(C)NCCc4cccc(Cl)c4)cc3)CC2)cc1)NCCc1cccc(Cl)c1` (configuration not stated), the growth inhibition is 85% (active) in assay [1] and 101% (active) in assay [4]. Moreover, the inhibition in assay [2] is 99% (active); in assay [3], -4%. Also, the result in assay [5], in assay [6], in assay [7] and in assay [8] was inactive.
For the compound `Cc1cccc2[nH]c(-c3ccc(-c4ccc(CNCc5ccccc5)cc4)s3)nc12`, the growth inhibition in assay [1] was 87% (active); in assay [4], 103% (active). In addition, the inhibition in assay [2] was 22%; in assay [3], -1%. Also, the result in assay [5], in assay [6], in assay [7] and in assay [8] was inactive.
For the compound `Cc1cccc2[nH]c(-c3ccc(-c4ccc(CNCCNC(=O)c5ccnn5C)cc4)s3)nc12`, the growth inhibition in assay [1] was 97% (active); in assay [4] it was 101% (active). The inhibition in assay [2] is 20%; in assay [3] it was -1%. For the same compound, the outcome in assay [5], in assay [6], in assay [7] and in assay [8] was inactive.
On to `CC1(CCN2CCC(c3c[nH]c4cnccc34)CC2)CCCc2c(Br)cccc2C1=O` (configuration not stated), for which the growth inhibition was 66% (active) in assay [1] and 101% (active) in assay [4]. The inhibition was 14% in assay [2] and 3% in assay [3]. In addition, the result in assay [5], in assay [6], in assay [7] and in assay [8] was inactive.
As for `O=C(c1ccc([N+](=O)[O-])o1)N1CCC(c2cn(Cc3cccc(F)c3)c3ccccc23)CC1`, the growth inhibition in assay [1] was 95% (active); in assay [4] it was 97% (active). Further, the inhibition is 1% in assay [2] and -2% in assay [3]. Moreover, the outcome in assay [5], in assay [6], in assay [7] and in assay [8] was inactive.
With `CCCSc1nc2c(c(=O)n1CCc1ccccc1)C1(CCCC1)Cc1ccccc1-2`, the growth inhibition in assay [1] was 53% (active); in assay [4], 99% (active). The inhibition was 46% in assay [2] and -4% in assay [3]. The outcome in assay [5], in assay [6], in assay [7] and in assay [8] was inactive.
Regarding `COc1ccc2c(NN=Cc3ccc(F)cc3)ccnc2c1`, the values for the growth inhibition in assay [1] and in assay [4] were 99% (active) and 100% (active), respectively. The inhibition in assay [2] was 14%; in assay [3] it was -4%. Moreover, the outcome in assay [5], in assay [6], in assay [7] and in assay [8] was inactive.
With `CC1(C)C(=O)Nc2ccc3c(c21)CC1SC(=O)NN=C31` (configuration not stated), the figures for the growth inhibition in assay [1] and in assay [4] were 92% (active) and 96% (active), respectively. The inhibition in assay [2] is 6%; in assay [3], -1%. Also, the result in assay [5], in assay [6], in assay [7] and in assay [8] was inactive.
In the case of `CCOc1cc2ccccc2cc1CNCCCCCCNCc1cc2ccccc2cc1OCC`, the values for the growth inhibition in assay [1] and in assay [4] were 76% (active) and 101% (active), respectively. In addition, the inhibition in assay [2] was 99% (active); in assay [3], 2%. The result in assay [5], in assay [6], in assay [7] and in assay [8] was inactive.
Take `CN1CCN(c2nc(NCCNc3ccc([N+](=O)[O-])cc3)c3ccccc3n2)CC1`: the results for the growth inhibition in assay [1] and in assay [4] were 25% and 90% (active), respectively. Also, the values for the inhibition in assay [2] and in assay [3] were 37% and 6%, respectively. For the same compound, the outcome in assay [5], in assay [6], in assay [7] and in assay [8] was inactive.
With `CN(C)c1ccc(C=C2SC(=N)N(c3nccs3)C2=O)cc1`, the growth inhibition is 50% (active) in assay [1] and 97% (active) in assay [4]. Moreover, the inhibition in assay [2] was 38%; in assay [3], 2%. The outcome in assay [5], in assay [6], in assay [7] and in assay [8] was inactive.
As to `Cc1cc2nc(-c3ccc(/C=C/C(=O)NCCc4ccccc4)cc3)[nH]c2cc1C`, the results for the growth inhibition in assay [1] and in assay [4] were 13% and 98% (active), respectively. Besides, the inhibition is 3% in assay [2] and 1% in assay [3]. For the same compound, the result in assay [5], in assay [6], in assay [7] and in assay [8] was inactive.
`O=c1c(NCCCN(Cc2ccc(F)cc2)c2ccccn2)c(NCc2cccnc2)c1=O`: the growth inhibition in assay [1] was 92% (active); in assay [4], 101% (active). The inhibition in assay [2] and in assay [3] was -2% each time. The outcome in assay [5], in assay [6], in assay [7] and in assay [8] was inactive.
As to `C=CCC1OC(=O)c2cc(OC)cc(OC)c21` (configuration not stated), the growth inhibition in assay [1] is 100% (active); in assay [4], 95% (active). Moreover, the inhibition is 100% (active) in assay [2] and 2% in assay [3]. The result in assay [5], in assay [6], in assay [7] and in assay [8] was inactive.
Regarding `O=C(NCCN1CCCC1)c1cccc(-c2ccc(-c3nc4ccc(F)cc4[nH]3)s2)c1`, the values for the growth inhibition in assay [1] and in assay [4] were 4% and 100% (active), respectively. In addition, the inhibition in assay [2] was 51% (active); in assay [3] it was -1%. The outcome in assay [5], in assay [6], in assay [7] and in assay [8] was inactive.
Take `COc1ccc(-c2ccc(S(=O)(=O)Nc3cc4c(cc3OC(C)C)CCNCC4)cc2)cc1`: the results for the growth inhibition in assay [1] and in assay [4] were -1% and 86% (active), respectively. Besides, the inhibition in assay [2] is 16%; in assay [3], 3%. The result in assay [5], in assay [6], in assay [7] and in assay [8] was inactive.
